# Data from PubChem BioAssay (NCATS).
# Results filed as inconclusive are left out. The source made the active and inactive calls. Unless noted, calls come from the whole dose curve; as a rule, active = well fitted curve in the direction sought with a large enough effect; inconclusive = small, poorly fitted or top-dose-only effect, or another doubt; inactive = no such curve, though single readings can be large; an effect the other way counts as inactive or inconclusive.
# Key:
# [1] = test system: Zika virus NS2B-NS3 protease (linked construct); experiment: Primary screen NINDS Rhodamine qHTS for Zika virus inhibitors (AID 1347160)
# Procedure, shortened: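 Percent inhibition, normalized to uninhibited and enzyme-free controls, is fitted to a 4-parameter Hill equation. Fluorescence change comes from a 15-min cleavage of 1.5 microM bis-peptide Rhodamine110 substrate by 25 nM linked NS2B-NS3 at room temperature.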
# [2] = HPAF-II Cancer Cell Toxicity qHTS against the NCATS CANVASS Library (AID 1347346)
# Procedure, shortened: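 HPAF-II cells were seeded at 1000 cells/well, allowed to settle for 4 h at 37 degrees C, then exposed to compounds in an 11-point series for 72 h. Viability was read by CellTiter-Glo luminescence.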
# [3] = OV-SAHO Cancer Cell Toxicity qHTS against the NCATS CANVASS Library (AID 1347348)
# Procedure, shortened: (§1)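 ATP content after 72 h treatment, detected by CellTiter-Glo luminescence (15min room-temperature development), reflects cell viability. Wells contained 1000 cells and received compounds at 11 concentrations.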
# [4] = Panc-1005 Cancer Cell Toxicity qHTS against the NCATS CANVASS Library (AID 1347349)
# Procedure, shortened: as §1
# [5] = U-118MG Cancer Cell Toxicity qHTS against the NCATS CANVASS Library (AID 1347351)
# Procedure, shortened: as §1
# [6] = A2780 Cisplatin Sensitive Ovarian Cancer Cell Toxicity qHTS against the NCATS CANVASS Library (AID 1347353)
# Procedure, shortened: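 A2780 cisplatin-sensitive cells (750 per well) were seeded, left 4 h at 37 °C, then pin-dosed in an 11-point series. After 72 h at 37 °C/5% CO2, viability was measured as ATPLite luminescence.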
# [7] = UWB1.289-WTBRCA1 Cancer Cell Toxicity qHTS against the NCATS CANVASS Library (AID 1347354)
# Procedure, shortened: (§2)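 Cells were seeded at 1000 per well and allowed to settle 4 hours at 37 degrees C before pin transfer of compounds as an 11-point series. Viability was read by CellTiter-Glo luminescence after 72 hours' exposure.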
# [8] = HEK-293 Cancer Cell Toxicity qHTS against the NCATS CANVASS Library (AID 1347355)
# Procedure, shortened: as §2
# [9] = HPAF-II 24hr Apoptosis Induction qHTS against the NCATS CANVASS Library (AID 1347356)
# Procedure, shortened: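 HPAF-II cells (500/well) in DMEM + 10% FBS were treated with an 11-point compound series for 24 hours at 37 degrees C. Caspase-3/7 activity was then read by Caspase-Glo DEVD luminescence after 15 min.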
# [10] = HEK293 18hr Apoptosis Induction qHTS against the NCATS CANVASS Library (AID 1347357)
# Procedure, shortened: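 HEK293 cells (500/well, DMEM + 10% FBS) treated with an 11-point series for 18 h at 37 degrees C. Caspase-3/7 activity read by Caspase-Glo luminescence after 15 min at room temperature.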
# [11] = HEK293 24hr Apoptosis Induction qHTS against the NCATS CANVASS Library (AID 1347359)
# Procedure, shortened: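 Caspase-3/7 activation measured as luminescence from the DEVD-based Caspase-Glo reagent, 15 min at room temperature, following 24-hour compound treatment of HEK293 cells.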
# [12] = HPAF-II 18hr Apoptosis Induction qHTS against the NCATS CANVASS Library (AID 1347360)
# Procedure, shortened: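 HPAF-II cells at 500/well were exposed for 18 h at 37 C to an 11-point compound series. Caspase-3/7 activity was read by Caspase-Glo luminescence after 15 min at RT.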
# [13] = HEK293 12hr Apoptosis Induction qHTS against the NCATS CANVASS Library (AID 1347361)
# Procedure, shortened: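 HEK293 cells (500/well) were exposed to an 11-point qHTS concentration series for 12 hours at 37 degrees C. Caspase-3/7 activity was then read by DEVD-substrate luciferase luminescence after 15 min at room temperature.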
# [14] = biological target: Luciferin 4-monooxygenase (Photinus pyralis) (UniProt P08659); experiment: Firefly luciferase counterscreen qHTS: Assay Interference Panel against the NCATS CANVASS Library (AID 1347363)
# Procedure, shortened: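 Luminescence inhibition readout: compounds (11-point qHTS) sat 15 min at room temperature with substrate mix (0.013 mM luciferin and ATP), then firefly luciferase was added and signal read 5 min later.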
# [15] = KB-8-5-11 Cancer Cell Toxicity qHTS against the NCATS CANVASS Library (AID 1347364)
# Procedure, shortened: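 KB-8-5-11 cells (500/well) in DMEM + 10% FBS were exposed to compounds in an 11-point qHTS series for 72 hr at 37C, 5% CO2. Viability was read by CellTiter-Glo luminescence.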
# [16] = KB-3-1 Cancer Cell Toxicity qHTS against the NCATS CANVASS Library (AID 1347366)
# Procedure, shortened: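 KB-3-1 cells (500/well) in DMEM with 10% FBS were exposed to compounds for 72 h at 37C. Viability was read by CellTiter-Glo luminescence.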
# [17] = qHTS for ATAD5 Agonist screened against the NCATS CANVASS Library (AID 1347367)
# Procedure, shortened: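 Luciferase reporter under ATAD5 control, stably integrated in HEK293T cells (2000/well). Compounds (11 points) incubated 16 h at 37C; viability read first by CellTiter-Fluor, then luminescence reporting ATAD5 activation. MMS positive control.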
# [18] = G06 Cancer Cell Toxicity qHTS against the NCATS CANVASS Library (AID 1347368)
# Procedure, shortened: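 G06 dog glioma cells seeded at 500 cells/well were exposed to compounds (11-point qHTS series) for 72 hr at 37C, 5% CO2; viability read as ATP content by CellTiterGlo luminescence.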
# [19] = MCF7 Cancer Cell Toxicity qHTS against the NCATS CANVASS Library (AID 1347369)
# Procedure, shortened: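 MCF7 cells (500/well) were exposed 72 h at 37 °C to compounds in an 11-point series. Viability was read as ATP content by CellTiterGlo luminescence.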
# [20] = J3T Cancer Cell Toxicity qHTS against the NCATS CANVASS Library (AID 1347371)
# Procedure, shortened: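 J3T dog glioma cells (500 cells/well) were exposed to compounds in an 11-point series for 72 hr at 37C, 5% CO2. Cytotoxicity was read as ATP content by CellTiterGlo luminescence.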
# [21] = biological target: Nuclear receptor subfamily 1 group I member 3 (Homo sapiens) (UniProt Q14994); experiment: qHTS for Constitutive Androstane Receptor (CAR) Antagonist screened against the NCATS CANVASS Library (AID 1347372)
# Procedure, shortened: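 HepG2-CYP2B6-hCAR double-stable cells plated, 4hr attach; cpd pin-transferred; CITCO 50 nM final; 24hr 37C/5% CO2; CellTiter-Fluor 1hr (fluorescence), then ONE-Glo luminescence.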
# [22] = biological target: Nuclear receptor subfamily 1 group I member 3 (Homo sapiens) (UniProt Q14994); experiment: qHTS for Constitutive Androstane Receptor (CAR) Agonist screened against the NCATS CANVASS Library (AID 1347373)
# Procedure, shortened: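 HepG2 cells stably expressing hCAR and a CYP2B6-2.2kb luciferase reporter were treated for 24hr at 37C with compounds (11-point qHTS) in the presence of 1.5uM PK11195. Reporter activation was read by ONE-Glo luminescence.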
# [23] = qHTS for Hypoxia signaling pathway (HIF-1) agonists against the NCATS CANVASS Library (AID 1347375)
# Procedure, shortened: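 HRE-bla ME-180 cells (beta-lactamase reporter under hypoxia responsive element) in 0.5% dialyzed FBS medium, 5 h at 37C, then compound 17 h, 11-point qHTS series. CCF4-AM FRET substrate 2 h RT; 460/530 nm emission read.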
# [24] = 10-beta competent E. coli microbial cell viability qHTS against the NCATS CANVASS Library (AID 1347376)
# Procedure, shortened: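 10-beta competent E. coli (0.9 OD culture diluted to 0.2 OD) exposed to compounds in an 11-point qHTS series, incubated overnight at 37C, 5% CO2. Viability read as ATP by BacTiter-Glo luminescence after 20 min at room temperature.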
# [25] = DH5-alpha competent E. coli microbial cell viability qHTS against the NCATS CANVASS Library (AID 1347377); details: outcome: at 46.1 µM (top of the series)
# Procedure, shortened: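 DH5-alpha E. coli suspension (0.9 OD culture diluted to 0.2 OD) exposed to compounds in an 11-point series, overnight at 37C, 5% CO2. Viability read as ATP by BacTiter-Glo luminescence after 20 min at room temperature.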
# [26] = qHTS for Inflammasome Signaling Inhibitors: IL-1-beta AlphaLISA screen against the NCATS CANVASS Library (AID 1347379)
# Procedure, shortened: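 Human THP-1 cells were pretreated 1 hr at 37 °C with compounds (up to 57.5 uM final), then stimulated with LPS (250 ng/mL final) and ATP (1.25 mM final). Secreted IL-1B was read by AlphaLISA after 16 hr.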
# [27] = Inflammasome Signaling qHTS Counterscreen: IL-1-beta AlphaLISA counterscreen against the NCATS CANVASS Library (AID 1347381)
# Procedure, shortened: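 To flag interference with the AlphaLISA read-out, a known amount of purified IL-1-beta (4 pg) replaced cell supernatant. Detection used anti-IL-1-beta acceptor beads, biotinylated antibody and streptavidin donor beads at room temperature.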
# [28] = qHTS for Activators of p53 Stress Response Pathway screened against the NCATS CANVASS Library (AID 1347388)
# Procedure, shortened: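 Beta-lactamase reporter driven by p53 response elements in HCT-116 cells, read as the 460 nm/530 nm emission ratio after CCF4 loading, following 16 h of exposure to an 11-point series. Cell viability was measured in the same wells by CellTiter-Glo luminescence.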
# [29] = Secretion counterscreen for inhibitors of the SERCaMP assay screened against the NCATS CANVASS Library (AID 1347390)
# Procedure, shortened: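 SH-SY5Y cells with constitutively secreted GLuc reporter, 1000 cells/well, treated 20 h at 37C with compounds at 0.001 - 77 uM final; secreted luciferase read as luminescence after coelenterazine; Brefeldin A as positive control.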
# [30] = qHTS for activators of dead-cell proteases activity screened against the NCATS CANVASS Library (AID 1347392)
# Procedure, shortened: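 Compounds are pin-transferred onto attached HepG2 cells, giving 11 final concentrations. After 5 h at 37C, AAF-aminoluciferin reagent is added and luminescence is recorded at room temperature.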
# [31] = qHTS for inhibitors of Wild type Zika virus screened against the NCATS CANVASS Library (AID 1347396)
# Procedure, shortened: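 Using ATP-based luminescence (CellTiter Glo), this screen scores rescue of Vero 766 cells from wild-type Zika killing at 72 h post-infection. Compounds are tested in a concentration series.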
# [32] = Redox Reaction Profiling qHTS: Assay Interference Panel against the NCATS CANVASS Library (AID 1347401)
# Procedure, shortened: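 Cell-free redox surrogate: 5 uM resazurin + 200 uM DTT, 50 mM HEPES pH 7.3/50 mM NaCl; cpds pinned, 11-pt qHTS; Ex525/Em598 read t0 and t=15 min, dark.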
# [33] = qHTS for inhibitors of Rabies Virus screened against the NCATS CANVASS Library (AID 1347402; calls by dose curve)
# Sequence of Nuclear receptor subfamily 1 group I member 3 (Homo sapiens) (Q14994 whole entry, looked up): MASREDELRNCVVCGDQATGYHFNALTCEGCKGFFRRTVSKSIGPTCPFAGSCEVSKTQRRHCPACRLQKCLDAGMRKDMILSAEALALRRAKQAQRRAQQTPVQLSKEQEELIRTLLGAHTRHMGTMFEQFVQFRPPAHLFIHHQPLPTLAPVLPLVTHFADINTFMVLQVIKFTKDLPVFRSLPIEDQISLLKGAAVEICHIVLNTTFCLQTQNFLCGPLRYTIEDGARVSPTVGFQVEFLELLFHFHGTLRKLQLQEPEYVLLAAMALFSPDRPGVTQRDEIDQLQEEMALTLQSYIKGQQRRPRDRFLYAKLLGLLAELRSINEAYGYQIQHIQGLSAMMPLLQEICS
# Sequence of Luciferin 4-monooxygenase (Photinus pyralis) (P08659 whole entry, looked up): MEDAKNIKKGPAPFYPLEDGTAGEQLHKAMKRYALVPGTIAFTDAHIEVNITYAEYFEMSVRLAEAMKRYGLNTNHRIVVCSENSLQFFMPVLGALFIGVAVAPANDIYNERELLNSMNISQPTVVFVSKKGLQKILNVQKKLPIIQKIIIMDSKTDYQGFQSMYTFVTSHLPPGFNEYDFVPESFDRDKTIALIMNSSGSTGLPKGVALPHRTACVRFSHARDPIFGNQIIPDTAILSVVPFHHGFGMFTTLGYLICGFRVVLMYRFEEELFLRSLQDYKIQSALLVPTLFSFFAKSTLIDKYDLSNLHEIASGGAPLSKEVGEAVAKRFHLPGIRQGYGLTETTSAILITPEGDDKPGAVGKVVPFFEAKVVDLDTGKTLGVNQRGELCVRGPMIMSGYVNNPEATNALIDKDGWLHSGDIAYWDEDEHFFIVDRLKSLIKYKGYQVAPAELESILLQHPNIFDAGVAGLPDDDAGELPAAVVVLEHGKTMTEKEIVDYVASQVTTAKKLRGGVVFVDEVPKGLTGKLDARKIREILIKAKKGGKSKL
compound,measurement,setting,value
CC=C1CN(C=O)[C@H]2C[C@@H]1[C@@H](C(=O)OC)[C@@]13CCOC21Nc1ccccc13 (stereo partly drawn),Potency,[1],44 µM (active)
same,Potency,[2],inactive
same,Potency,[3],inactive
same,Potency,[4],inactive
same,Potency,[5],inactive
same,Potency,[6],inactive
same,Potency,[7],inactive
same,Potency,[8],inactive
same,outcome,[9],inactive
same,Potency,[10],inactive
same,Potency,[11],inactive
same,outcome,[12],inactive
same,Potency,[13],inactive
same,outcome,[14],inactive
same,Potency,[15],inactive
same,Potency,[16],inactive
same,Potency,[17],inactive
same,Potency,[18],inactive
same,Potency,[19],inactive
same,Potency,[20],inactive
same,Potency,[21],inactive
same,outcome,[22],inactive
same,Potency,[23],inactive
same,outcome,[24],inactive
same,outcome,[25],inactive
same,Potency,[26],inactive
same,outcome,[27],inactive
same,Potency,[28],inactive
same,Potency,[29],inactive
same,Potency,[30],inactive
same,Potency,[31],inactive
same,Potency,[32],inactive
same,outcome,[33],inactive
